# Laboratory results as given in PubChem BioAssay (NCATS).
# “And” between values parts separate entries of the source, which are not always exact repeats. Equal values may be shown once. Unmarked numbers belong to inactive results. Records with an inconclusive call do not appear. Entries that show only a call come without a potency. The source made the active and inactive calls. Unless noted, calls follow the shape of the dose curve; as a rule, active = well fitted curve in the direction sought with a large enough effect; inconclusive = small, poorly fitted or top-dose-only effect, or another doubt; inactive = no such curve, though single readings can be large; an effect the other way counts as inactive or inconclusive.
# Legend:
# [1] = molecular target: Mitogen-activated protein kinase 10 (Mus musculus) (UniProt Q61831); assay: JNK3 AlphaScreen Assay (AID 530; active = well fitted curve in either direction with a large enough effect, not every such curve was filed as active;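 also: kinase came from lysate of stimulated human HepG2 cells; signal reports phosphorylation of biotinylated GST-cJun 1-79 at Ser73 with 10 µM ATP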)
# Method in brief: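 Phosphorylation of biotinylated GST-cJun(1-79) at Ser73 is measured by AlphaScreen proximity luminescence. Enzyme is JNK3 in HepG2 lysates activated with interleukin-1beta and tumor necrosis factor alpha; ATP is 10 uM final.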
# [2] = Cell Viability - Renal Proximal Tubule (AID 545);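 also: cells exposed to compound for 40 hours; nearly all actives have a fitted effect of over 40% in size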
# Method in brief: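 Cytotoxicity is scored as a concentration-dependent drop in cellular ATP in primary rat renal proximal tubule cells exposed for 40 hr. AC50 derives from Hill modelling.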
# [3] = Cellular Toxicity (caspase-3) Hek293 (AID 664); details: HEK293 caspase-3 activation, DMSO = 0%, 100 µM tamoxifen = 100%; at 92.2 µM (top of the series);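 also: cells exposed to compound for 16 h at 37 °C before readout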
# Method in brief: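 Concentration-response qHTS: caspase 3/7 activation measured by luminescent aminoluciferin substrate cleavage after 16 h compound exposure of Hek 293 cells. AC50 from Hill equation, with DMSO as basal and 100 uM tamoxifen as 100%.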
# [4] = Cell Viability - LYMP2-003 (AID 965);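 also: cells exposed to compounds for 24 h before reading; nearly all actives have a fitted effect of over 50% in size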
# Method in brief: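 Acute cytotoxicity is scored as a concentration-dependent drop in intracellular ATP, measured by luciferase luminescence in human lymphoblastoid cells treated for 24 hours at 37 C. AC50 values derive from Hill-equation modelling.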
# [5] = Cell Viability - LYMP2-009 (AID 968); also: nearly all actives have a fitted effect of over 55% in size
# [6] = Cell Viability - LYMP2-011 (AID 969); also: nearly all actives have a fitted effect of over 60% in size
# Method in brief: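 Cytotoxicity qHTS with ATP content as read-out: lymphoblastoid cells (2500/well) exposed to compound for 24 h at 37 C, then luciferase luminescence measured. Concentration-response data fitted with the standard Hill equation to give AC50.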
# [7] = Cell Viability - LYMP2-019 (AID 973); also: nearly all actives have a fitted effect of over 55% in size
# Method in brief: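 AC50 values come from Hill-equation fits of luminescent intracellular ATP (CellTiter-Glo, 30 min, room temperature) following 24 h compound exposure at 37 C. Cells: LYMP2-019 lymphoblastoid line, 2500 per well, in complete culture medium.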
# [8] = Cell Viability - LYMP2-021 (AID 974); also: nearly all actives have a fitted effect of over 55% in size
# Method in brief: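 AC50 values come from Hill-equation fits to CellTiter-Glo luminescence (ATP content), read after 24 hour compound exposure at 37 C of 2500 LYMP2-021 lymphoblastoid cells/well; tetraoctylammonium bromide as positive control.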
# [9] = Cell Viability - LYMP2-006 (AID 978); also: nearly all actives have a fitted effect of over 60% in size
# Method in brief: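 Concentration-dependent loss of intracellular ATP in a human lymphoblastoid line after 24 hr treatment at 37 C was measured by CellTiter-Glo luminescence, with AC50 values obtained from standard Hill-equation modelling.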
# [10] = Cell Viability - LYMP2-010 (AID 981); also: nearly all actives have a fitted effect of over 55% in size; also: potency is read from the fitted curve at half-maximal effect
# Method in brief: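 CellTiter-Glo ATP luminescence measured cytotoxicity after 24 h compound exposure at 37 C. LYMP2-010 cells were seeded at 2500/well, with tetraoctylammonium bromide as control; concentration-response curves gave AC50 values by the Hill equation.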
# [11] = Cell Viability - LYMP2-014 (AID 983); also: nearly all actives have a fitted effect of over 50% in size
# Method in brief: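 Intracellular ATP loss, read by luciferase luminescence, measures acute cytotoxicity after 24 h compound exposure of lymphoblastoid LYMP2-014 cells (2500/well, 37 C). Concentration-response data fitted to the Hill equation for AC50.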
# [12] = Cell Viability - LYMP2-022 (AID 987); also: nearly all actives have a fitted effect of over 55% in size
# Method in brief: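 Cytotoxicity read as decreased cellular ATP (CellTiter-Glo luminescence, 30 min room temperature) after 24 hours compound exposure of 2500 lymphoblastoid LYMP2-022 cells/well at 37 C. Concentration-response data fitted with standard Hill equation for AC50.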
# [13] = molecular target: Voltage-gated inwardly rectifying potassium channel KCNH2 (Homo sapiens) (UniProt Q12809); assay: qHTS Assay for Small Molecule Inhibitors of the Human hERG Channel Activity (AID 588834);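 also: lower thallium flux fluorescence means stronger hERG block; nearly all actives have a fitted effect of over 50% in size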; also: potency is read from the fitted curve at half-maximal effect
# Method in brief: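 Cells were infected with hERG-BacMam virus for 4 hrs at room temperature, grown overnight, then seeded at 2000/well. After dye loading and roughly 10 min compound treatment, thallium influx was triggered and fluorescence recorded.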
# [14] = qHTS assay for small molecule activators of the nuclear factor-kappa B (NF-kB) signaling pathway (AID 651749; active = well fitted activation curve with a large enough effect in the signal ratio; the % refers to the signal ratio); details: NF-kB-bla ME-180 cells, beta-lactamase FRET ratio, 16 h; stronger effect = higher value
# Method in brief: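 Human ME-180 cervical cells with an NF-kB-bla construct; compounds added via 23 nL pin transfer, DMSO as vehicle; incubation 16 hr. Reporter activity measured by FRET disruption.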
# [15] = qHTS assay for small molecule activators of the human pregnane X receptor (PXR) signaling pathway (AID 720659; call rule not given here)
# [16] = Cellular Toxicity (caspase-3) Jurkat (AID 655); details: Jurkat caspase-3 activation, luminescence; caspase-3 activation: at 92.2 µM (top of the series), DMSO = 0%, tamoxifen = 100%;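 also: cells exposed to compound for 16 h at 37 °C before reading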
# Method in brief: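 Caspase 3/7 activation is scored as increased luminescence in Jurkat cells cultured with compound for 16 hours in complete medium. AC50 values come from Hill fits of qHTS concentration-response data normalized to DMSO and 100 uM tamoxifen controls.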
# [17] = Cell Viability - LYMP1-003 - Assay at 40 hr (AID 964); also: nearly all actives have a fitted effect of over 60% in size
# Method in brief: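 Viability is taken as cellular ATP, read by CellTiter-Glo luminescence after 40 h of compound exposure at 37 C. Cells: human lymphoblastoid line LYMP1-003 at 2500/well; AC50 values derived by Hill-equation fitting of concentration-response data.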
# [18] = Cell Viability - LYMP2-002 (AID 977)
# Method in brief: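 In this qHTS viability screen, 2500 human lymphoblastoid cells per well receive compound for 24 hr at 37 C, and luciferase-based ATP luminescence gives the viability signal. Tetraoctylammonium bromide serves as positive control.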
# [19] = Cell Viability - LYMP2-020 (AID 986); also: nearly all actives have a fitted effect of over 55% in size
# Method in brief: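 Cytotoxicity in qHTS format: luminescent ATP readout from CellTiter-Glo after 24 h compound exposure at 37 C in complete medium. LYMP2-020 lymphoblastoid cells were seeded at 2500/well; concentration-response data fitted to the Hill equation for AC50.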
# [20] = Cell Viability - LYMP2-017 (AID 972); also: nearly all actives have a fitted effect of over 55% in size
# Method in brief: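 CellTiter-Glo luminescence (cellular ATP, 30 min RT) measured cytotoxicity after 24 hr compound treatment at 37 C. Cells were a human lymphoblastoid line, LYMP2-017, plated at 2500/well and incubated 5 hr first; concentration-response fitted with Hill equation for AC50.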
# Voltage-gated inwardly rectifying potassium channel KCNH2 (Homo sapiens), sequence (Q12809 whole entry, looked up): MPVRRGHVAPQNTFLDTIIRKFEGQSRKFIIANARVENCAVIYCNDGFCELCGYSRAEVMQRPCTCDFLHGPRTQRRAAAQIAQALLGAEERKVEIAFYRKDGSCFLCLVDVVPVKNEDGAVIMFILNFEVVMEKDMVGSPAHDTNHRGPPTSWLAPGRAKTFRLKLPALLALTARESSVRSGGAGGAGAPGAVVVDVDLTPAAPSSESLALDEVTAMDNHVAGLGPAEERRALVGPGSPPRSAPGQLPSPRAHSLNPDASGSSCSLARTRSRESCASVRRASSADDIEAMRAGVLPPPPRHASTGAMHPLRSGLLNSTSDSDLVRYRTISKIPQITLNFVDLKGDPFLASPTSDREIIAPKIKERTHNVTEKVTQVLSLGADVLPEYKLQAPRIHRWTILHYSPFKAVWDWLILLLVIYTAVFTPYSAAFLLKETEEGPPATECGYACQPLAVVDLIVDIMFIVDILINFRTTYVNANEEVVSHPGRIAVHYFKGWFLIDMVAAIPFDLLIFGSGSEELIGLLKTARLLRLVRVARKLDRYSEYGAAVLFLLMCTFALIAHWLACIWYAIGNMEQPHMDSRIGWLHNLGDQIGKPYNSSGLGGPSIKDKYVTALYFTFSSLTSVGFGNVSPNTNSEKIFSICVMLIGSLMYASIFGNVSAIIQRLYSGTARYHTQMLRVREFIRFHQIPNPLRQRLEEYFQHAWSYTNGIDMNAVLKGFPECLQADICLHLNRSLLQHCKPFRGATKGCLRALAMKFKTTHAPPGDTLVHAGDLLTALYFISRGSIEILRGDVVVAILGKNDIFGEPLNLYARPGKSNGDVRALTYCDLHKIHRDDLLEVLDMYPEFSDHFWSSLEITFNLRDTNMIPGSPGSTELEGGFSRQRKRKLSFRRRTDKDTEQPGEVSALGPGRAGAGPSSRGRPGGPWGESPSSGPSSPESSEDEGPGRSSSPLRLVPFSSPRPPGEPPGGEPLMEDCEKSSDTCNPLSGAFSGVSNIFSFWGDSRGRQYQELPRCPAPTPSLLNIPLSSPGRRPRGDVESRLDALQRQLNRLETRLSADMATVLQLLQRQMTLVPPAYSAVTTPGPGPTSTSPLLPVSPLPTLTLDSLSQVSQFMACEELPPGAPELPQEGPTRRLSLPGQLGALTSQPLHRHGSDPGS
Structure (SMILES),Potency [1],outcome [2],caspase-3 activation [3] [%],Potency [4],Potency [5],Potency [6],Potency [7],Potency [8],Potency [9],Potency [10],Potency [11],Potency [12],Potency [13],activation [14],outcome [15],caspase-3 activation [16],Potency [17],Potency [18],Potency [19],Potency [20]
N#CCBr,inactive,inactive,1.09,inactive,inactive,inactive,inactive,inactive,inactive,inactive,inactive,inactive,inactive,0.342%,inactive,,,,,
CC[N+](=O)[O-],inactive,inactive,3.71,,inactive,inactive,,inactive,inactive,inactive,inactive,inactive,inactive,1.19%,inactive,1.63%,inactive,inactive,inactive,
CCBr,inactive,inactive,2.63,,inactive,inactive,,inactive,inactive,inactive,inactive,inactive,,-0.926%,inactive,-0.439%,inactive,inactive,inactive,
Oc1cc(Cl)c(Cl)c(Cl)c1Cl,inactive,,8.07,inactive,,,inactive,,inactive,inactive,inactive,,inactive,,inactive,80.5% (active),inactive,inactive,,
CCOC(=O)CC(SP(=O)(OC)OC)C(=O)OCC (stereo not drawn),inactive,inactive,,inactive,inactive,inactive,inactive,,inactive,inactive,inactive,inactive,,-1.06% and 1.21%,inactive,1.26%,inactive,,inactive,inactive
ClCCOCOCCCl,inactive,inactive,-1.31,,,,inactive,inactive,inactive,inactive,inactive,,inactive,-0.753%,inactive,-0.171%,inactive,inactive,inactive,
OCCOCCO,inactive,inactive,,inactive,inactive,,inactive,inactive,inactive,inactive,inactive,,inactive,,inactive,-0.825%,inactive,inactive,inactive,inactive
O=[N+]([O-])c1cccc(O)c1,inactive,inactive,0.974,inactive,inactive,inactive,inactive,inactive,,inactive,inactive,inactive,inactive,-0.57%,inactive,1.08%,inactive,inactive,inactive,inactive
Clc1cccc2ccccc12,inactive,inactive,-0.708,,inactive,,inactive,inactive,inactive,inactive,inactive,inactive,inactive,0.856%,inactive,0.494%,inactive,inactive,inactive,inactive
O=Cc1ccc(Cl)cc1Cl,,inactive,-1.13,inactive,inactive,inactive,inactive,inactive,,inactive,inactive,inactive,inactive,1.15%,inactive,8.63%,,inactive,,inactive
C=C(Cl)CSC(=S)N(CC)CC,,inactive,0.963,,,inactive,,inactive,inactive,,,,39.8 µM (active),-0.634%,inactive,1.37%,inactive,inactive,,
C=CC(=O)OCCO,inactive,inactive,2.01,,,,,,,50.1 µM (active),,,inactive,0.11%,inactive,15.3%,,inactive,,
O=[N+]([O-])c1cc(Cl)c(Cl)cc1Cl,inactive,inactive,,inactive,inactive,inactive,inactive,inactive,,inactive,,inactive,inactive,,inactive,2.39%,,inactive,inactive,inactive
Cl/C=C/CCl,inactive,inactive,-1.73,inactive,,inactive,inactive,inactive,inactive,inactive,inactive,inactive,inactive,0.574%,inactive,,inactive,inactive,inactive,inactive
